Measured values: PubChem BioAssay (Tox21)
Results filed as inconclusive are left out. A call without a number means that no potency is given here. Active and inactive are the calls of the source. Unless noted, calls come from the whole dose curve; as a rule, active = well fitted curve in the direction sought with a large enough effect in the repeat runs; inconclusive = weak or mixed curves; inactive = no such curve, though single readings can be large; an effect the other way counts as inactive or inconclusive.

Legend:
[1] = qHTS assay to identify small molecule agonists of the constitutive androstane receptor (CAR) signaling pathway - cell viability counter screen (AID 1224836); note: series mostly up to about 92 µM; nearly all actives have a fitted effect of over 45% in size
Method in brief: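 Fluorescence from CellTiter-Fluor indicates live cells after 23 h exposure. The human hepatoma line expresses hCAR and a CYP2B6-2.2kb reporter. Incubation medium contains 0.75 uM PK11195 (final).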

[2] = qHTS assay to identify small molecule antagonists of the constitutive androstane receptor (CAR) signaling pathway - cell viability counter screen (AID 1224837); note: series mostly up to about 92 µM; nearly all actives have a fitted effect of over 45% in size
Method in brief: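 Read-out: CellTiter-Fluor fluorescence after 23 hr at 37 C/5% CO2. Cells: HepG2 double-stable for hCAR and CYP2B6-2.2kb. Compounds tested at 15 concentrations in the presence of CITCO, final concentration 50 nM.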

[3] = biological target: Nuclear receptor subfamily 1 group I member 3 (Homo sapiens) (UniProt Q14994); assay: qHTS assay to identify small molecule agonists of the constitutive androstane receptor (CAR) signaling pathway (AID 1224839);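 note: HepG2 cells stably carrying human CAR and a CYP2B6 luciferase reporter; series mostly up to about 92 µM; nearly all actives have a fitted effect of over 15% in size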
Sequence of Nuclear receptor subfamily 1 group I member 3 (Homo sapiens) (Q14994 whole entry, looked up): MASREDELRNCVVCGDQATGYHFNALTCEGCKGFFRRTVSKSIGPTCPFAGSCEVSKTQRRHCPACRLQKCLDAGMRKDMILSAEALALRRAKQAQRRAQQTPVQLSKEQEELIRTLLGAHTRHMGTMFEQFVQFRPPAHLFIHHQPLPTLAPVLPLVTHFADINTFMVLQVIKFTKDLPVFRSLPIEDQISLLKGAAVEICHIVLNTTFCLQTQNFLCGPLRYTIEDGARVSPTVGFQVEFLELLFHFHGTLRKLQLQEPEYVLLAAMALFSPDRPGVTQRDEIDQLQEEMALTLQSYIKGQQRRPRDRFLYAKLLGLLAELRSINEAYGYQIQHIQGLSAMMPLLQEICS
Method in brief: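 Stable hCAR/CYP2B6-2.2kb HepG2 line in DMEM with 10% FBS; compounds (15 concentrations) and 0.75 uM PK11195 final, 24 h at 37 C/5% CO2, then ONE-Glo luminescence after 30 min.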

[4] = biological target: Thyrotropin receptor (Homo sapiens) (UniProt P16473); assay: qHTS assay to identify small molecule agonists of the thyroid stimulating hormone receptor (TSHR) signaling pathway (AID 1224843; calls by dose curve; note: nearly all actives have a fitted effect of over 45% in size)
Sequence of Thyrotropin receptor (Homo sapiens) (P16473 whole entry, looked up): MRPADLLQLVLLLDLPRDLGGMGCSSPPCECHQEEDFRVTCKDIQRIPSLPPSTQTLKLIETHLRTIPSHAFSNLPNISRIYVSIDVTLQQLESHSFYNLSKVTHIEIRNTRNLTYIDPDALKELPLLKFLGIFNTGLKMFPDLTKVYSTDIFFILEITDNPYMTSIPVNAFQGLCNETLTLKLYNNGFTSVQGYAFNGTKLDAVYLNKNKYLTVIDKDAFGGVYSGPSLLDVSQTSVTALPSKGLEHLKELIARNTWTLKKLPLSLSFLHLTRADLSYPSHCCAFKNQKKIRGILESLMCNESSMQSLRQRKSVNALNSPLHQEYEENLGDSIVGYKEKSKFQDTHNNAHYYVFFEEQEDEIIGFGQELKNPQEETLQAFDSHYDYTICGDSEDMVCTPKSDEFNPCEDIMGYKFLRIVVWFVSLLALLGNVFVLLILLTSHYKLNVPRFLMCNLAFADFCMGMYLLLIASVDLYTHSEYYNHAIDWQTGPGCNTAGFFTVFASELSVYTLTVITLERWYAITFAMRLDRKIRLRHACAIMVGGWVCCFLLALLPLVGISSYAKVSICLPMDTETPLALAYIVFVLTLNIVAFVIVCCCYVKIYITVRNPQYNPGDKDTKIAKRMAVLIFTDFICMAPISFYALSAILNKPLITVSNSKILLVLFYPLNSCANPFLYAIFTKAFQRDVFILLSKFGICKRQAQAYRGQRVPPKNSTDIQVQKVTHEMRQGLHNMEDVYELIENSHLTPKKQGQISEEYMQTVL
Method in brief: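 Agonist-mode screen: TSHR HEK293 cells received test chemicals for half an hour at room temperature, then HTRF cAMP detection reagents for one hour prior to fluorescence measurement. Each chemical ran as a 15-concentration series, triplicated.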

[5] = qHTS assay to identify small molecule agonists of the hypoxia (HIF-1) signaling pathway - cell viability counter screen (AID 1224844; calls by dose curve; note: nearly all actives have a fitted effect of over 50% in size; note: potency is the fitted concentration of half-maximal effect)
Method in brief: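 CellTiter-Glo luminescence read-out, 30 min RT, taken in the same wells as the beta-lactamase HRE reporter assay; HRE-bla ME-180 cells, 0.5% dialyzed FBS, 17 hr compound treatment at 37C, 5% CO2.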

[6] = qHTS assay to identify small molecule antagonists of the estrogen related receptor signaling pathway with the pleiotropic PPARgamma coactivator (PGC) from Tox21 10K library - cell viability counter screen (AID 1224840; active = well fitted cell-killing curve with a large enough effect in the repeat runs, not every such curve was filed as active; note: nearly all actives have a fitted effect of over 40% in size)
Method in brief: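 Fluorescence read-out of CellTiter-Fluor viability reagent, added after cells had been exposed to compound in DMSO for 17.5 h at 37 C; 30 min development at 37 C/5% CO2. Cells: PGC/ERR line, 2,000/well.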

[7] = qHTS assay to identify small molecule agonists of H2AX (AID 1224845; active = well fitted activation curve with a large enough effect in the signal ratio in the repeat runs, not every such curve was filed as active; the % refers to the signal ratio)
Method in brief: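 Wild-type CHO-K1 cells, plated overnight, exposed 3hr at 37C to 15 concentrations (0.76% DMSO final). Lysed, then HTRF anti-pH2AX (S139) cryptate and anti-H2AX-d2 antibodies, 24 hr room temperature; 665/620 nm emission read.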

[8] = qHTS assay to identify small molecule agonists of the estrogen related receptor signaling pathway with the pleiotropic PPARgamma coactivator (PGC) from Tox21 10K library (AID 1224842); note: nearly all actives have a fitted effect of over 15% in size
Method in brief: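 PGC/ERR reporter cell line, 2,000 cells per well, incubated 6 h at 37 C before 23 nL compound in DMSO was added. After 18 h at 37 C, One-Glo luminescence read following 30 min at room temperature.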

[9] = qHTS assay to identify small molecule antagonists of the estrogen related receptor signaling pathway with the pleiotropic PPARgamma coactivator (PGC) from Tox21 10K library (AID 1224841; call rule not given here; note: series mostly up to about 92 µM; actives are mostly falling curves and most rising ones were filed inactive; nearly all actives have a fitted effect of over 50% in size)
Method in brief: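 Luminescence read-out (One-Glo luciferase reagent, 30 min at room temperature) from PGC/ERR cells exposed to DMSO-dissolved test compounds for 18 h at 37 C; cells, 2,000 per well, had been preincubated 6 h before compound transfer.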

Row | Compound | Potency [1] | Potency [2] | Potency [3] | Potency [4] | Potency [5] | Potency [6] | Potency [7] | Potency [8] | Potency [9]
1 | Cc1ccc(-n2[nH]c(C)c(N=Nc3cccc(-c4cccc(C(=O)O)c4)c3O)c2=O)cc1C | inactive | inactive | inactive | inactive | 6.74 µM (active) |  |  |  | 
2 | Clc1nc2ccccc2s1 | inactive | inactive |  | inactive | inactive | inactive | inactive |  | 
3 | Cc1cncc(C)c1 | inactive | inactive | inactive | inactive | inactive | inactive |  | inactive | 
4 | NC(=O)c1ccccc1N | inactive | inactive | inactive | inactive | inactive | inactive | inactive |  | inactive
5 | Cn1cccc1 | inactive | inactive |  | inactive | inactive | inactive | inactive | inactive | inactive
6 | CC1CCCNC1 (stereo not drawn) | inactive | inactive | inactive | inactive |  | inactive | inactive |  | 
7 | O=S(=O)(O)CCCN1CCOCC1 | inactive | inactive |  | inactive |  | inactive | inactive | inactive | inactive
8 | CCN(CC)c1cccc(C)c1 | inactive | inactive |  |  | inactive | inactive |  | inactive | inactive
